Measurements reported in the OligoGym collection.

target: BZW1; test: pooled miR-30 sensor sort-seq; sequence = guide strand; conditions: shRNA
Note: reference of the scale not given here.

Row | Sequence | sensor-assay potency score (higher = more potent)
1 | TTACTTCATCTTCAAAACCTTT | -1.14
2 | TTGCTCAAGGAAAACACTCTTC | -0.371
3 | AATAATACAGTCTTGAAACTGA | 0.296
4 | TTCAAGAACAGCAGCAGCTTTT | -0.773
5 | TTGTGAAGTGTTCAACACTTTG | -1.21
6 | TTATCCATGCTGACTTTCCGAA | -0.947

target: C10orf129; test: as above; conditions: shRNA

Row | Sequence | sensor-assay potency score (higher = more potent)
7 | ATACTGGGAATACTCGACCATT | -1.34
8 | TTTAGAACAGTCTCAGGGCAGA | -0.497
9 | TGTAGGTCTGCTTTGGAGGGGC | -0.275
10 | TAGCTCTTATCTGACACCAGGA | -0.145
11 | TCTTGAAATCCAACCACCCATC | -1.29
12 | AACTTCTTGAAATCCAACCACC | -1.25
13 | AACTTGAATCAACTTCTTGAAA | -1.71
14 | TTATCTGACACCAGGAGCTTGG | -0.78
15 | TACATCTCTGGATTTGCAGATA | -0.615
16 | TTCTTGAAATCCAACCACCCAT | -0.764
17 | TGACACAGAAACACACAGGCTC | 0.78
18 | ATAGCTCTTATCTGACACCAGG | -1.02

target: C10orf27; test: as above; conditions: shRNA

Row | Sequence | sensor-assay potency score (higher = more potent)
19 | TAAAAGGTGATATCTTCGTTTT | -1.08
20 | TTTTGTAAAAGGTGATATCTTC | -0.0398
21 | TTCGATGTCTTCTTCTCTGTGT | 0.791
22 | TTTAGTAAGAGTTTTCACGGTA | 0.259
23 | TGATATCTTCGTTTTCTTCGGG | 0.224
24 | TTCTTCTCTGTGTTCTGGCTTG | -0.353
25 | TTGGATGTGGGTCACGTGCTGG | -0.839
26 | TCGAAATCCACAATCCCTGGGA | 0.448
27 | TTCTTCTCCAGTTTCAGCTCAG | -0.249
28 | TATCTTCGTTTTCTTCGGGGAT | -0.791
29 | ATATCTTCGTTTTCTTCGGGGA | -0.103
30 | TTTCGCTTTTTGTAAAAGGTGA | -0.648

target: C11orf49; test: as above; conditions: shRNA

Row | Sequence | sensor-assay potency score (higher = more potent)
31 | AAATATTCAGTGAAGAACCTGG | 0.285
32 | TTTCTGAGTGAGCTCCAGCGGG | -0.907
33 | TTCATGGTCAGCAAATCGCCAT | -0.72
34 | TCGTCCATGAGCACAATCCTGG | -1.16
35 | TTCTCCAACAGGCCACAGCGGT | -1.61
36 | TAGCTATTAGACACAAAGGGGT | -0.34
37 | TTTCACATGTTTGTTTAGCTAT | -0.281
38 | TTAGCTATTAGACACAAAGGGG | -0.469
39 | TTTTGCAAGTGAAATCATCTTC | 0.664
40 | TAACACTAGGGTAAACCCCTGG | -0.37
